A selection: hits, their analogues and other compounds. The true share with any hit is near 3.6%.
CendR NRP1 mod – modulators of CendR peptide binding to human neuropilin-1; O14786; FAM-RPARPAR peptide binding to NRP-1, fluorescence polarization; inhibition, % at 25 µM; 0.85% of 360,000 active;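 active means inhibition or corrected inhibition above about 18%, plus a signal ratio from 0.5 to 1.5, limit read from the data, passing the limit was not always enough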
Myeloid diff 2 – promotes myeloid progenitor differentiation; ER-HoxA9 myeloid progenitors, lysozyme-GFP differentiation, flow cytometry; calls only at 10 µM; 1% of 360,000 active; AID 624256;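 active means normalized GFP-positive differentiation at or above the plate's own cutoff, the solvent-only control mean plus 3 SD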;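 further: cells exposed to compound for four days before flow analysis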
FAS-TE inh – blocks the thioesterase domain of human fatty acid synthase | P49327 | recombinant FAS-TE, OMFH fluorogenic substrate, fluorescence endpoint | inhibition, % at 15 µM | 0.67% of 360,000 active | AID 602261;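 active means compounds whose normalised, plate-corrected inhibition of enzyme fluorescence in the single-dose primary screen is 50% or more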;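 further: 0% = DMSO with enzyme and 100% = substrate without enzyme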
CRFBP-R2 block – blocks CRF-induced signaling of the CRF-BP/CRF-R2 complex. inhibition, % at 11.8 µM. AID 588475. HEK293 CRF-R2/CRF-BP, CRF-induced calcium fluorescence. 0.59% of 350,000 active;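 active means inhibition of the ligand-induced calcium signal above about 50% at the single tested concentration, limit read from the data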
NadD block – blocks S. aureus nicotinate mononucleotide adenylyltransferase | purified NadD enzyme, colorimetric absorbance read-out | inhibition, % at 20 µM | 0.78% of 360,000 active; in the data active means inhibition above about 26%
FAS-TE conf – confirmation of human fatty acid synthase thioesterase inhibitors | shares compounds with FAS-TE inh | recombinant FAS-TE, OMFH fluorogenic substrate, fluorescence | inhibition, % at 15 µM | 45% of 2,300 active;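 active means compounds inhibiting the enzyme by at least 50% at 15 µM in any one of the replicates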;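 further: 0% = enzyme with DMSO only and 100% = wells lacking enzyme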
The depositor's hits bear a star; i = inactive; nt = no result shown; + = active, no number.

SMILES	CendR NRP1 mod	Myeloid diff 2	FAS-TE inh	CRFBP-R2 block	NadD block	FAS-TE conf
CCOc1ccc(N(CC(=O)NC2CCCCC2C)S(=O)(=O)c2c(C)noc2C)cc1 (stereo not drawn)	1	i	3	-18	-8	nt
Cc1ccc(S(=O)(=O)N2C[C@H]3C(=O)C[C@@H](c4ccccc4)N(S(=O)(=O)c4ccc(C)cc4)[C@H]3C[C@H]2c2ccccc2)cc1	-4	i	42	-12	9	nt
CCn1c(=S)sc2c(=O)n(-c3ccccc3)c(SC)nc21	5	i	35	28	-3	nt
O=C(COC(=O)CCc1c[nH]c2ccccc12)Nc1cc([N+](=O)[O-])ccc1Cl	-16	i	56*	13	-7	55*
Cc1ccc(NC(=O)CSc2nc(N)cc(=O)[nH]2)cc1S(=O)(=O)N1CCCCC1	2	i	-1	-4	5	nt
CC(=O)c1ccc(N2CCN(S(=O)(=O)c3ccc(-c4cnc(C5CC5)o4)cc3)CC2)cc1	-3	i	57*	35	3	43*
O=C(c1ccc([N+](=O)[O-])cc1)N1CCC(Cc2ccccc2)CC1	13	i	59*	24	-6	54*
O=C(c1ccoc1)N1CCN(c2cc(-c3ccccc3)nc3cc(-c4ccccc4)nn23)CC1	-10	i	22	0	17	nt
O=C(O)c1ccc(N/N=C/c2ccc(-c3ccc(Cl)cc3Cl)o2)cc1	-10	i	75*	1	12	78*
Cc1[nH]c(C)c(S(=O)(=O)NCc2ccc(OC(C)C)cc2)c1C(=O)N1CCCC1	-3	i	-6	13	-5	nt
COc1cc(/C=C2/SC(=S)N(c3ccccc3)C2=O)ccc1Oc1nc(N2CCOCC2)nc(N2CCOCC2)n1	8	i	63*	15	4	-3
O=C(Nc1cc(Oc2ccc(Cl)cc2)cc([N+](=O)[O-])c1)c1ccco1	-4	i	56*	-22	-6	45
CC1N(C)c2cc(NC(=O)c3cccs3)c(P(=O)(Nc3ccc([N+](=O)[O-])cc3)N3CCOCC3)cc2C1(C)C (stereo not drawn)	-10	i	52*	-17	11	34
O=C(NCC(c1cccs1)N1CCOCC1)c1ccccc1NS(=O)(=O)c1cc([N+](=O)[O-])ccc1Cl (stereo not drawn)	13	i	29	16	2	nt
O=C(NCCc1ccc(F)cc1)Nc1ccc([N+](=O)[O-])cc1	0	i	17	22	-6	nt
COc1ccc(S(=O)(=O)n2ccc(-c3cnc(-c4ccccc4)s3)n2)cc1	-11	i	58*	-2	-7	42
Cc1ccc(S(=O)(=O)Nc2ccc(-c3csc(-c4ccccc4)n3)cc2)cc1	-6	i	72*	-16	4	27
C/C(Cc1ccccc1)=N\NC(=O)CNC(=O)c1ccccc1	5	i	-9	-11	-4	nt
O=S(=O)(c1ccc(-c2csc(-c3cccnc3)n2)cc1)N1CCOCC1	-1	i	79*	-29	4	82*
COc1ccc(CNCc2c(F)cccc2F)cc1OC	-11	i	-3	10	-8	nt
COc1ccccc1NS(=O)(=O)c1ccc(N/N=C/C=C/c2ccccc2[N+](=O)[O-])c([N+](=O)[O-])c1	29*	i	61*	-7	26	0
Cc1ccc(S(=O)(=O)Nc2nc(-c3ccccc3)cs2)cc1	-10	i	2	6	-1	nt
N#Cc1c(/N=C/c2ccc(-c3ccc(C(=O)O)c(Cl)c3)o2)sc2c1CCCC2	-38	i	50*	9	9	41
COc1ccc2c(c1)OC[C@H]1[C@H]2N2C(=O)c3ccc(F)cc3NC(=O)[C@@]2(C)[C@H]1c1ccccc1	9	i	84*	-3	8	42
CCN1C(=O)[C@H]2[C@@H](c3ccc(-c4ccc5c(c4)OCO5)c(OC)c3)N[C@@](Cc3ccccc3)(C(=O)OC)[C@H]2C1=O	1	i	91*	-5	4	-1
SMILES	CendR NRP1 mod	Myeloid diff 2	FAS-TE inh	CRFBP-R2 block	NadD block	FAS-TE conf
CCCNC(=O)C1(CC2CC(c3ccccc3)=NO2)CCN(C(=O)c2cc(OCC)c(OCC)c(OCC)c2)CC1 (stereo not drawn)	-3	i	-4	43	5	nt
CCn1c(C)c(C(C)=O)c(N2CCN(C(c3ccccc3)c3ccccc3)CC2)nc1=S	-13	i	70*	5	4	61*
COc1cc(OC)c(N(C)S(=O)(=O)c2cccc(C(=O)Nc3nccs3)c2)cc1Cl	15	i	66*	0	13	14
CCCCCc1nc2sc3c(c2c(=O)n1NC(=O)c1ccc([N+](=O)[O-])cc1)CC(C)(C)OC3	6	i	78*	8	7	63*
C[C@@H]1CN([C@H](C)CO)C(=O)c2cc(C#CC(C)(C)O)cnc2O[C@@H]1CN(C)C(=O)C1CC1	3	i	-4	-9	2	nt
Cc1ccc(CN2CC(=O)N3[C@H]4c5cc(C)ccc5OC[C@@H]4[C@H](c4ccccc4)[C@]3(C)C2=O)cc1	-3	nt	52*	-11	7	9
O=C(c1ccc2c(c1)OCO2)N1CCC2(CC1)Oc1ccc(Cl)cc1C(=O)C21CC(c2ccccc2)=NO1 (stereo not drawn)	-3	i	54*	1	15	6
CCOC(=O)C1=C(CCc2ccccc2)NC(=O)NC1c1ccc(Br)cc1 (stereo not drawn)	14	i	13	-15	5	nt
C/C(=C\c1ccccc1F)C1Nc2cccc3cccc(c23)N1	11	i	26	-6	21	nt
CC(C)C[C@@]12C(=O)N(c3cccc(Br)c3)C(=O)N1[C@H](c1ccc(Cl)cc1)[C@@H]1C(=O)N(C3CCCCC3)C(=O)[C@@H]12	-4	i	92*	-16	17	19
CC1(C(=O)Nc2ccc3c(c2)OCCO3)CN(S(C)(=O)=O)CC(=O)N1CCCN1CCOCC1 (stereo not drawn)	1	i	nt	nt	nt	nt
O=C(NC(Cc1c[nH]c2ccccc12)C(=O)Nc1ccc(F)c([N+](=O)[O-])c1)c1cccs1 (stereo not drawn)	-2	i	63*	25	1	63*
COC(=O)C1CCN(CC(=O)N(C)c2c(N)n(Cc3ccccc3)c(=O)[nH]c2=O)CC1	3	i	-5	4	4	nt
CO[C@H]1CN(C)C(=O)c2cc(NC(=O)c3ccccc3)ccc2OC[C@H](C)NC[C@@H]1C	-8	i	nt	nt	nt	nt
c1ccc(-c2csc(NC3CCCCC3)n2)cc1	-2	nt	-9	-17	-2	nt
NN=C1C(=O)c2cccc3cccc1c23	17	i	0	-5	4	nt
Cn1c(=O)cc(SCC(=O)NCCC2=CCCCC2)c2cc(Cl)ccc21	-1	i	69*	-18	1	30
COC(=O)c1ccccc1NC(=S)N(Cc1ccc2c(c1)OCO2)Cc1cc2cccc(C)c2[nH]c1=O	-2	i	83*	-14	11	8

Bioassay records from PubChem BioAssay.
